The record followed here is PubChem BioAssay (Tox21).

Experiment [1] can be described thus: qHTS assay to identify aromatase inhibitors - cell viability counter screen (AID 743084).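 Also: cells stimulated with testosterone during compound exposure; nearly all actives have a fitted effect of over 55% in size.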 Also: potency is read from the fitted curve at half-maximal effect.
Experiment [2] deals with Aryl hydrocarbon receptor (Homo sapiens) (UniProt P35869). The experiment is described as follows: qHTS assay to identify small molecule that activate the aryl hydrocarbon receptor (AhR) signaling pathway (AID 743085).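 Also: HG2L7.5c1 human HepG2 liver cells with stably integrated DRE-driven firefly reporter; series mostly up to about 70 µM; nearly all actives have a fitted effect of over 15% in size.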 The method, boiled down:
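HepG2 cells stably carrying a 20-DRE firefly luciferase reporter (HG2L7.5c1) treated with compound for 24 hr at 37C. Luciferase read by ONE-Glo luminescence, with CellTiter-Fluor viability read first.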

Experiment [3] can be described thus: qHTS assay to identify small molecule that activate the aryl hydrocarbon receptor (AhR) signaling pathway - cell viability counter screen (AID 743086).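 Also: HepG2 liver cells carrying the AhR DRE luciferase reporter; series mostly up to about 70 µM; nearly all actives have a fitted effect of over 45% in size.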 A digest of the protocol:
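HepG2-AhR-luc (HG2L7.5c1) cells, 4000/well, treated 24 h at 37 C with compound; viability measured as CellTiter-Fluor fluorescence after 30 min in the same wells as the luciferase read.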

Experiment [4] can be described thus: qHTS assay to identify small molecule antagonists of the peroxisome proliferator-activated receptor gamma (PPARg) signaling pathway - cell viability counter screen (AID 743194). Also: nearly all actives have a fitted effect of over 55% in size. Also: potency is read from the fitted curve at half-maximal effect. The conditions noted are these: Potency: co-treated with 50 nM rosiglitazone. The method, boiled down:
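Cytotoxicity counter screen in PPARg-bla HEK293H cells, same wells as reporter assay. Compounds plus 50 nM rosiglitazone (final) for 17 h at 37 C, then viability read by CellTiter-Glo luminescence.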

Experiment [5] can be described thus: qHTS assay for small molecule agonists of the antioxidant response element (ARE) signaling pathway - cell viability counter screen (AID 743203; calls by dose curve; also: nearly all actives have a fitted effect of over 55% in size; also: potency is read from the fitted curve at half-maximal effect). The method, boiled down: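 ATP content via CellTiter-Glo luminescence served as the viability measure. Cells: ARE-bla HepG2, 2,000 per well. Exposure: 16 hrs, 37C/5% CO2.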
Experiment [6] is described as follows: qHTS assay for small molecule activators of the heat shock response signaling pathway - cell viability counter screen (AID 743209). Also: nearly all actives have a fitted effect of over 50% in size. The method, boiled down:
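Compounds dissolved in DMSO were added to overnight-plated HSE-bla HeLa cells and left 5 h at 37 C. Cell viability was quantified by luminescence using CellTiter-Glo.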

The nature of experiment [7]: qHTS assay for small molecule activators of the heat shock response signaling pathway (AID 743210; active = well fitted activation curve with a large enough effect in the signal ratio in the repeat runs, with a control signal flat, not every such curve was filed as active; the % refers to the signal ratio;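 also: HeLa cells with beta-lactamase reporter driven by heat shock elements; series mostly up to about 63 µM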). The method, boiled down:
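Following overnight attachment, HSE-bla HeLa cells received test compounds for 5 h at 37 C; beta-lactamase activity was then detected via FRET substrate fluorescence.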

Experiment [8] can be described thus: qHTS assay to identify small molecule agonists of the peroxisome proliferator-activated receptor delta (PPARd) signaling pathway - cell viability counter screen (AID 743211). Also: nearly all actives have a fitted effect of over 55% in size. Also: potency is read from the fitted curve at half-maximal effect. A digest of the protocol:
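PPARd-bla HEK293H cells (3000/well) were pre-incubated 5 h at 37 C, then exposed to compound for 17 h at 37 C. After 2 h with LiveBLAzer substrate, CellTiter-Glo was added to the same wells; luminescence read after 30 min at room temperature.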

Experiment [9] has as its target Peroxisome proliferator-activated receptor delta (Homo sapiens) (UniProt Q03181). The experiment can be described thus: qHTS assay to identify small molecule agonists of the peroxisome proliferator-activated receptor delta (PPARd) signaling pathway (AID 743212; calls by dose curve). The method, boiled down:
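Tox21 library screened in GeneBLAzer PPARd UAS-bla HEK293H cells. After compound treatment at 37 C, a FRET-based beta-lactamase substrate was applied for 2 h and fluorescence recorded.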

The target is the same in experiment [10]. The experiment is described as follows: qHTS assay to identify small molecule antagonists of the peroxisome proliferator-activated receptor delta (PPARd) signaling pathway (AID 743215; active = well fitted inhibition curve with a large enough effect in the signal ratio in the repeat runs, not every such curve was filed as active; the % refers to the signal ratio;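 also: cells stimulated with agonist L165041 at 300 nM final during compound exposure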; also: potency is read from the fitted curve at half-maximal effect). A digest of the protocol:
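Here, a reporter line (HEK293H, beta-lactamase under a UAS) measures PPARd signaling. Compounds are tested against agonist L165041 at 300 nM final concentration over 17 h at 37 C, with fluorescence read after substrate.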

Experiment [11] addresses Vitamin D3 receptor (Homo sapiens) (UniProt P11473). The experiment is described as follows: qHTS assay to identify small molecule agonists of the vitamin D receptor (VDR) signaling pathway (AID 743222; calls by dose curve). A digest of the protocol:
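Tox21 cell reporter format: VDR-bla line, 16 h compound exposure in 5% CO2 at 37C, then fluorescence intensity after 2 h with LiveBLAzer B/G FRET substrate.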

For experiment [12], the target named is Peroxisome proliferator-activated receptor gamma (Homo sapiens) (UniProt P37231). The experiment can be described thus: qHTS assay to identify small molecule antagonists of the peroxisome proliferator-activated receptor gamma (PPARg) signaling pathway (AID 743191; calls by dose curve; also: series mostly up to about 63 µM; nearly all actives have a fitted effect of over 30% in size). The method, boiled down:
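GeneBLAzer PPARg UAS-bla HEK293H cells, 5 h post-plating, exposed to compounds 17 h at 37C. LiveBLAzer B/G FRET substrate added for 1 h at room temperature; beta-lactamase reporter read by fluorescence intensity.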

Experiment [13] in a line: qHTS assay for small molecule agonists of the antioxidant response element (ARE) signaling pathway (AID 743202; active = well fitted activation curve with a large enough effect in the signal ratio in the repeat runs, not every such curve was filed as active; the % refers to the signal ratio). A digest of the protocol: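 HepG2 ARE-bla cells; 16 h treatment at 37 C; FRET-based beta-lactamase fluorescence read after 2 h substrate incubation at room temperature.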
The nature of experiment [14]: qHTS assay to identify small molecule antagonists of the peroxisome proliferator-activated receptor delta (PPARd) signaling pathway - cell viability counter screen (AID 743213). Also: nearly all actives have a fitted effect of over 50% in size. Also: potency is read from the fitted curve at half-maximal effect. The method, boiled down:
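In this counter screen, HEK293H cells carrying a UAS-beta-lactamase reporter are co-treated with test compounds and 300 nM L165041 (final) for 17 h at 37 C; cell viability is quantified by CellTiter-Glo luminescence.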

A short description of experiment [15]: qHTS assay to identify small molecule agonists of the farnesoid-X-receptor (FXR) signaling pathway - cell viability counter screen (AID 743218). Also: nearly all actives have a fitted effect of over 45% in size. Also: potency is read from the fitted curve at half-maximal effect. The method, boiled down:
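Quantitative HTS counter screen measuring ATP-based viability via CellTiter-Glo luminescence in HEK 293T cells carrying a UAS-driven beta-lactamase reporter, after 16 h compound exposure at 37 C.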

In experiment [16] the target is Bile acid receptor (Homo sapiens) (UniProt Q96RI1). The experiment can be described thus: qHTS assay to identify small molecule agonists of the farnesoid-X-receptor (FXR) signaling pathway (AID 743220; active = well fitted activation curve with a large enough effect in the signal ratio in the repeat runs, not every such curve was filed as active; the % refers to the signal ratio). A digest of the protocol:
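FXR-UAS-bla HEK 293T cells carrying a UAS-driven beta-lactamase reporter were plated for 5 h at 37C/5% CO2, then exposed to DMSO-dissolved Tox21 10K compounds for 16 h at 37C. A LiveBLAzer B/G FRET substrate was loaded for 2 h at room temperature before fluorescence reading.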

The nature of experiment [17]: qHTS assay to identify small molecule antagonists of the farnesoid-X-receptor (FXR) signaling pathway - cell viability counter screen (AID 743221; active = well fitted cell-killing curve with a large enough effect in the repeat runs, not every such curve was filed as active; also: nearly all actives have a fitted effect of over 50% in size). The method, boiled down: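 GeneBLAzer FXR-UAS-bla HEK 293T cells, compound plus chenodeoxycholic acid (50 uM final), 16 h at 37 C. CellTiter-Glo added to the same wells after the beta-lactamase read; luminescence read after 30 min at room temperature as viability.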

Experiment [18] addresses Vitamin D3 receptor (Homo sapiens) (UniProt P11473). The experiment can be described thus: qHTS assay to identify small molecule antagonists of the vitamin D receptor (VDR) signaling pathway (AID 743223; active = well fitted inhibition curve with a large enough effect in the signal ratio in the repeat runs, not every such curve was filed as active; the % refers to the signal ratio). A digest of the protocol:
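VDR-bla cells were treated with compound plus 3 nM final 1alpha,25-dihydroxyvitamin D3 for 16 h at 37C. Beta-lactamase reporter read by B/G FRET substrate fluorescence after 2 h at room temperature. qHTS format.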

Experiment [19] addresses Peroxisome proliferator-activated receptor gamma (Homo sapiens) (UniProt P37231). The experiment is described as follows: qHTS assay to identify small molecule agonists of the peroxisome proliferator-activated receptor gamma (PPARg) signaling pathway (AID 743094; active = well fitted activation curve with a large enough effect in the signal ratio in the repeat runs, not every such curve was filed as active; the % refers to the signal ratio). The method, boiled down: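 Agonism was assessed in a beta-lactamase reporter system, HEK293H cells with a stably integrated UAS-bla construct under PPARg control; the 17 h treatment at 37C preceded a 1 h room-temperature FRET substrate read.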

For experiment [20], the target named is Bile acid receptor (Homo sapiens) (UniProt Q96RI1). The experiment is described as follows: qHTS assay to identify small molecule antagonists of the farnesoid-X-receptor (FXR) signaling pathway (AID 743217; active = well fitted inhibition curve with a large enough effect in the signal ratio in the repeat runs, not every such curve was filed as active; the % refers to the signal ratio). A digest of the protocol:
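Test compounds are pin-transferred onto FXR-bla HEK 293T cells, then chenodeoxycholic acid is added at 50 uM final. After 16 h at 37 °C, LiveBLAzer B/G substrate is applied for 2 h at room temperature and fluorescence read.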

Values joined by “and” are separate entries in the source; they are usually repeats but may differ in a detail not shown here. Identical values can stand only once. Records with an inconclusive call do not appear. Active and inactive are the calls of the source. Unless noted, calls follow the shape of the dose curve; as a rule, active = well fitted curve in the direction sought with a large enough effect in the repeat runs; inconclusive = weak or mixed curves; inactive = no such curve, though single readings can be large; an effect the other way counts as inactive or inconclusive.

Peroxisome proliferator-activated receptor delta (Homo sapiens), sequence (Q03181 whole entry, looked up): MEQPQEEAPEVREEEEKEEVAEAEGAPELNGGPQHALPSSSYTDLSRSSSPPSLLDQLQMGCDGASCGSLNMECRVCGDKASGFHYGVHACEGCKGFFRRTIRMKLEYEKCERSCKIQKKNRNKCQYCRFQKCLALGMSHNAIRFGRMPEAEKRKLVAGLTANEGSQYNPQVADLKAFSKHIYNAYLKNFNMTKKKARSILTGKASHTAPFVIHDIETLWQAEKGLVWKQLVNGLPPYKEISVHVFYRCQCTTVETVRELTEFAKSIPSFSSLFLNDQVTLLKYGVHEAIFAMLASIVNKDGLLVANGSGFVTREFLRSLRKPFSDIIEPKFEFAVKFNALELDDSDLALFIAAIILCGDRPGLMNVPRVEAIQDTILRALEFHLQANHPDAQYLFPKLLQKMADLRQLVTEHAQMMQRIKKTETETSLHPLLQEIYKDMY
Aryl hydrocarbon receptor (Homo sapiens), sequence (P35869 whole entry, looked up): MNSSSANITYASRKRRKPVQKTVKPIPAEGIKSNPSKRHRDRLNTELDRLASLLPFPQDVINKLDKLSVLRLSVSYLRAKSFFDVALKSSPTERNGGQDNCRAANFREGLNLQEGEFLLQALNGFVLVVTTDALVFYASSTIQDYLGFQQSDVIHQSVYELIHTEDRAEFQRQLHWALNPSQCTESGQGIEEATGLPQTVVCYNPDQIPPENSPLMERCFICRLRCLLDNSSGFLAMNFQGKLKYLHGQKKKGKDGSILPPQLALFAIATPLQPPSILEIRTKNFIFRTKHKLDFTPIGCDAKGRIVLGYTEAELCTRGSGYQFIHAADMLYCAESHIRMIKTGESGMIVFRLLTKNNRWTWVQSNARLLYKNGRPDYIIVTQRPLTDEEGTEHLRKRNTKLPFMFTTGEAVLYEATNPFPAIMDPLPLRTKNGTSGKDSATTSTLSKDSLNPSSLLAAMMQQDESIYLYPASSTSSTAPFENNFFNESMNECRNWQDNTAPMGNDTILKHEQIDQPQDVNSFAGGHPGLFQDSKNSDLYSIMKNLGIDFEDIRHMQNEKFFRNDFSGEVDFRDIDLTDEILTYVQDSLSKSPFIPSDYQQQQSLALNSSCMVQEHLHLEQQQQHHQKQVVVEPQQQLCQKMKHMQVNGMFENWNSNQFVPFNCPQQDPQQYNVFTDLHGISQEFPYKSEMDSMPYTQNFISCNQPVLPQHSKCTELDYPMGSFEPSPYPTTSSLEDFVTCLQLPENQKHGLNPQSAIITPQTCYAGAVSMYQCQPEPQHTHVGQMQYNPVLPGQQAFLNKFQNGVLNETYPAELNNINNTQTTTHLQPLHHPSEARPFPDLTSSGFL
Bile acid receptor (Homo sapiens), sequence (Q96RI1 whole entry, looked up): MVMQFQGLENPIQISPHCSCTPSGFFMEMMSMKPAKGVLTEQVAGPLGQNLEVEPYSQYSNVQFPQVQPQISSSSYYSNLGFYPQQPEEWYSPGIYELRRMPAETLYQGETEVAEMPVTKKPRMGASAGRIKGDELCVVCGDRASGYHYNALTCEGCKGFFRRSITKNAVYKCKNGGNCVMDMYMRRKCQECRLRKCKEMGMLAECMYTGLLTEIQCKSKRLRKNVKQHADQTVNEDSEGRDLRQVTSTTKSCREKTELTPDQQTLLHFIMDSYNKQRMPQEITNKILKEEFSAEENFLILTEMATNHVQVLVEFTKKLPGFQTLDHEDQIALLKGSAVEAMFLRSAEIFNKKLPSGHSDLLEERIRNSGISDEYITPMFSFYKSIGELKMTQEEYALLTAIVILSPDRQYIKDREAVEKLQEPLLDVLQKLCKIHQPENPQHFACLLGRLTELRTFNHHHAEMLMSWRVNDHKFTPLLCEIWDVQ
Vitamin D3 receptor (Homo sapiens), sequence (P11473 whole entry, looked up): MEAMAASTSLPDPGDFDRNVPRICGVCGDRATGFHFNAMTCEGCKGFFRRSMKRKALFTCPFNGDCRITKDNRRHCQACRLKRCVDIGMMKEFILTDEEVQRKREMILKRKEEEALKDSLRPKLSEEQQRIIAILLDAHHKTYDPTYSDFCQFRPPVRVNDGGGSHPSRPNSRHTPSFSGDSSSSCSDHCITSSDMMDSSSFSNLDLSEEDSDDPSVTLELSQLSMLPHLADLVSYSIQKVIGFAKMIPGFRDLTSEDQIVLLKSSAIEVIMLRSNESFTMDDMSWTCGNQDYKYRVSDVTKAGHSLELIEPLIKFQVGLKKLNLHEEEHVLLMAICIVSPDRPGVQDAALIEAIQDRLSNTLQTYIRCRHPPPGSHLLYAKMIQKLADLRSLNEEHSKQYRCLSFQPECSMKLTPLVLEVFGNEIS
Peroxisome proliferator-activated receptor gamma (Homo sapiens), sequence (P37231 whole entry, looked up): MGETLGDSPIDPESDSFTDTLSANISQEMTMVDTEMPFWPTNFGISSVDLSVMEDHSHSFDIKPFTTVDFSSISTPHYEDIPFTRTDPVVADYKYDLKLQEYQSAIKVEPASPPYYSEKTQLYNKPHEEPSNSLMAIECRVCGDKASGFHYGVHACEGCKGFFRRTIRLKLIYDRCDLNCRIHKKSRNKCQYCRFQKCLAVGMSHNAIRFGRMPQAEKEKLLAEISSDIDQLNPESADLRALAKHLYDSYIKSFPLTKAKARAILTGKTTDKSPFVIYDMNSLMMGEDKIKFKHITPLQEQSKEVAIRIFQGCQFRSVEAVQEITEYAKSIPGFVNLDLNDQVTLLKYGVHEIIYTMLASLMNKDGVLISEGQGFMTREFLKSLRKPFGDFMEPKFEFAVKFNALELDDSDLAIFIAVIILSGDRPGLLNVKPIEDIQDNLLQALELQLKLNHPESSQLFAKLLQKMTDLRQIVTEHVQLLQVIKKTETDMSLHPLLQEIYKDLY

`C[N+](C)(C)CCOC(=O)C(O)(c1ccccc1)c1ccccc1`: the Potency entry in experiment [1], in experiment [2], in experiment [3], in [4], in experiment [5] and in experiment [6] was “inactive” in each case. For the same molecule, the Potency entry in [7], in [8] and in experiment [10] was “inactive” in each case. Besides, the result in [9] and in experiment [11] was inactive.

Turning to `Cc1ccc(N)c(C)c1`, the Potency entry in experiment [1], in experiment [2], in experiment [3], in [12], in experiment [4] and in experiment [13] was “inactive” each time. The Potency result in [7], in experiment [8], in experiment [14], in experiment [10], in experiment [15] and in [17] was “inactive” in each case. The Potency result in [18] is “inactive”. Also, the call in experiment [9], in experiment [16] and in experiment [11] was inactive.

`O=C1c2ccccc2C(=O)N1SC(Cl)(Cl)Cl`: the Potency in experiment [1] is 1.22 µM (active); in experiment [4], 2.19 µM (active); in [5], 60.3 µM (active) and 13.7 µM (active); in [8], 38.3 µM (active) and 6.92 µM (active); in experiment [14], 21.6 µM (active) and 5.49 µM (active); in [10] it was 19.5 µM (active). For the same molecule, the Potency in [15] was 34.7 µM (active). In addition, the Potency entry in experiment [2], in experiment [3] and in experiment [19] was “inactive” each time. Besides, the outcome in [16] was inactive.

On to `NNCCO`, for which the Potency entry in experiment [1], in experiment [2], in experiment [3], in experiment [4], in experiment [13] and in [5] was “inactive” each time. Moreover, the Potency result in experiment [6], in [7], in [8] and in experiment [17] was “inactive” each time. The outcome in experiment [16] and in experiment [11] was inactive.

For `Cc1ncc(C[n+]2csc(CCO)c2C)c(N)n1`, the Potency result in experiment [1], in experiment [2], in experiment [3], in [4], in experiment [13] and in experiment [6] was “inactive” in each case. Besides, the Potency result in [8], in [14], in experiment [15] and in [18] was “inactive” throughout. In experiment [11], the call was inactive.

Consider `O=C(Cc1ccccc1)c1ccccc1`, for which the Potency entry in [1], in [2], in experiment [3], in experiment [4], in [13] and in experiment [6] was “inactive” throughout. Further, the Potency entry in experiment [7], in experiment [8], in experiment [14], in experiment [15], in experiment [17] and in experiment [18] was “inactive” each time. Further, the call in [9], in experiment [16] and in [11] was inactive.

For the molecule `CC(C)OC(=O)Cc1ccccc1`, the Potency entry in [1], in experiment [2], in experiment [3], in [19], in [4] and in experiment [13] was “inactive” each time. Also, the Potency result in experiment [5], in experiment [6], in experiment [7], in [8], in [14] and in experiment [15] was “inactive” each time. Moreover, the Potency entry in experiment [17] was “inactive”. The molecule was classed as inactive in [11].

In the case of `CCCCC#N`, the Potency result in experiment [1], in [2], in experiment [3], in [4], in experiment [13] and in experiment [5] was “inactive” in each case. Besides, the Potency result in experiment [6], in experiment [14], in experiment [10], in [15] and in experiment [17] was “inactive” throughout. Besides, in [9], the molecule was called inactive.

For `Cc1cccc(C)c1NC1=NCCCS1`, the Potency entry in experiment [1], in experiment [2], in experiment [3], in experiment [4], in experiment [5] and in experiment [6] was “inactive” in each case. In addition, the Potency result in [8], in experiment [14], in [10], in [15], in experiment [17] and in experiment [18] was “inactive” in each case. The outcome in experiment [9] and in experiment [11] was inactive.

As to `O=CC=O`, the Potency result in experiment [1], in experiment [3], in experiment [19], in [12], in experiment [4] and in [13] was “inactive” throughout. Moreover, the Potency entry in experiment [5], in experiment [6], in [7], in [8], in experiment [14] and in experiment [10] was “inactive” each time. Also, the Potency entry in experiment [15] and in experiment [17] was “inactive” in each case. Besides, in [9], the molecule was classed as inactive.

`CC(O)CN1CCN(CC(=O)[O-])CCN(CC(=O)[O-])CCN(CC(=O)[O-])CC1.[Gd+3]` (centres undefined): the Potency entry in experiment [1], in experiment [2], in experiment [4], in experiment [13], in experiment [5] and in experiment [8] was “inactive” each time. For the same molecule, the Potency entry in experiment [14], in experiment [10], in experiment [15], in experiment [17] and in experiment [18] was “inactive” throughout. For the same molecule, the molecule was classed as inactive in experiment [9], in experiment [16] and in [11].

With `CON(C)C(=O)Nc1ccc(Cl)cc1`, the Potency result in experiment [1], in experiment [3], in experiment [19], in experiment [12], in experiment [4] and in experiment [13] was “inactive” throughout. Besides, the Potency entry in experiment [5], in experiment [6], in [7], in [8], in experiment [14] and in experiment [10] was “inactive” each time. The Potency result in experiment [20], in experiment [15], in experiment [17] and in experiment [18] was “inactive” in each case. Also, the result in [9], in experiment [16] and in experiment [11] was inactive.
